# ChEMBL document CHEMBL3988442, “University of Dundee, Small-Polar-MMV Screening Library” (2021)
# For some of these results: Entries with a potency or affinity are not part of this list.
# Assays:
# Parameters in all cases: scale not given: direction of the effect not stated beside the values
# [1] = target: Protein translocase subunit SecA (Escherichia coli (strain K12)) (UniProt P10408); assay: Assay to Identify E. coli SecA ATPase Inhibitors; assay type: functional; settings: 30 µM
# [2] = target: T1, Ubiquitin-activating enzyme e1, putative (Leishmania donovani (strain BPK282A1)) (UniProt E9BSI1); assay: Leishmania donovani Ubiquitin Activating Enzyme (LdE1); assay type: functional; settings: 30 µM
# T1 sequence (whole entry): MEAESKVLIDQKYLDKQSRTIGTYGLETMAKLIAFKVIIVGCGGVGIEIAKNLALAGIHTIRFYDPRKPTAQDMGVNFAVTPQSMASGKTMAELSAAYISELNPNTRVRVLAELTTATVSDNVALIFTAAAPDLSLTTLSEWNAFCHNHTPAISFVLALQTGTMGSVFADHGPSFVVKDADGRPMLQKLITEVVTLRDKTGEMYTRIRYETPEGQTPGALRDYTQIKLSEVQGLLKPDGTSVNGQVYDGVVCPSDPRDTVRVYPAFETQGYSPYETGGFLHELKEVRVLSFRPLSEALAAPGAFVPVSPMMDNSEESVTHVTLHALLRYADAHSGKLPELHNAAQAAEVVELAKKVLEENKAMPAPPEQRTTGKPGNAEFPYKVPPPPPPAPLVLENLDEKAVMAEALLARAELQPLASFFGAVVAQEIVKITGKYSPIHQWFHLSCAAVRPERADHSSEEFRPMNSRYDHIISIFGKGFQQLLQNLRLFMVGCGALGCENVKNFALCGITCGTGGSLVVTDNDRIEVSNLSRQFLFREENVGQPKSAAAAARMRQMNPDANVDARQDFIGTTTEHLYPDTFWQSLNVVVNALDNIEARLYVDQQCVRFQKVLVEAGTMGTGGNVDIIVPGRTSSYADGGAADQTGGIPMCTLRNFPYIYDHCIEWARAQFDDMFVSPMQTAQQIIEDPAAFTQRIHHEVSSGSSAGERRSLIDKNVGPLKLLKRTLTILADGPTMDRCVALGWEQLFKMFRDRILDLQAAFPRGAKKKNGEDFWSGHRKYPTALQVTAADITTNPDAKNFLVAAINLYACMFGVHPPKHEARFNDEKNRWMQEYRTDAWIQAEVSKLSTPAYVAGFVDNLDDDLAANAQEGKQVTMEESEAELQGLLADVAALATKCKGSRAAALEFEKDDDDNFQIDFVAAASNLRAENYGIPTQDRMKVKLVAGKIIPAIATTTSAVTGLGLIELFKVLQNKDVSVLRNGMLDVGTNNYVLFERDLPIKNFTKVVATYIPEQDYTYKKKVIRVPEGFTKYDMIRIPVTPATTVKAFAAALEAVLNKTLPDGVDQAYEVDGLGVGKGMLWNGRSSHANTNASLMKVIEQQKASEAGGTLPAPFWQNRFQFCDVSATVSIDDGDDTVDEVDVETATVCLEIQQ
# [3] = target: AMP-activated protein kinase, AMPK (Homo sapiens) (UniProt P54646+O43741+P54619+Q9UGJ0+Q9Y478+Q13131+Q9UGI9); assay: AMP-dependent Kinase enzyme assay. An in vitro enzyme assay that detects ADP turnover that is directly proportional to AMPK activity. This uses naive AMPK that is activated during the assay with MK-8722; assay type: functional; settings: 30 µM
# [4] = target: Sialic acid-binding Ig-like lectin 9 (Homo sapiens) (UniProt Q9Y336); assay: Hs-Siglec9 ALPHAscreen SOP 20170721; settings: 10 µM
# Trypanosoma cruzi = assay: Trypanosoma cruzi phosphomannomutase and mannose-1-phosphate guanylyltransferase assay; assay type: functional; settings: 10 µM
# [5] = target: T2, Arginase-2, mitochondrial (Homo sapiens) (UniProt P78540); assay: in vitro enzyme assay to detect the production of urea directly proportional to the activity of Arginase II; assay type: functional; settings: 33.3 µM; also: in the data most compounds retested in dose-response had high values
# T2 sequence (whole entry): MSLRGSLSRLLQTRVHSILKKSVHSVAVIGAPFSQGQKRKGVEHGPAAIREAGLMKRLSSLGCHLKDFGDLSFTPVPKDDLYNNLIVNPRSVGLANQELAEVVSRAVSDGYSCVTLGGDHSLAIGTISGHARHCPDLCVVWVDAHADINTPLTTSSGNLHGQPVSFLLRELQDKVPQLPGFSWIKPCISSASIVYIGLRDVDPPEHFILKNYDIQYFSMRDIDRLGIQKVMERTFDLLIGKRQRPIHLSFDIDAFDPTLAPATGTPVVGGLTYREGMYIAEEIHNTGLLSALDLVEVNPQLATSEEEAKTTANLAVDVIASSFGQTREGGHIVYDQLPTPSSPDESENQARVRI
# [6] = target: T3, Proteasome subunit beta (Trypanosoma cruzi) (UniProt O96673); assay: Trypanosoma cruzi proteasome chymotrypsin-like activity (TcProtChymo) assay.; also: in the data most compounds retested in dose-response had high values; assay type: functional; settings: 9.37 µM
# T3 sequence (whole entry): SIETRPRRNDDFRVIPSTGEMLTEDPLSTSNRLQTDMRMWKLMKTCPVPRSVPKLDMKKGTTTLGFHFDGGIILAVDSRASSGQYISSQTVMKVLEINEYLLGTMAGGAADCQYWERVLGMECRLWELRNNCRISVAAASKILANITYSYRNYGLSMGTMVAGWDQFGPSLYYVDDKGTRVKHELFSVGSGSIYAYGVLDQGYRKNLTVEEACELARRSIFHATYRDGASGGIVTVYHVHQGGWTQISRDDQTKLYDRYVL
# Homo sapiens = organism: Homo sapiens; assay: To identify inhibition of the IFN signalling (Jak-Stat) pathway via expression of an eGFP reporter gene under the control of an IFN-stimulated response element (ISRE) containing MxA promoter.; assay type: functional; settings: 30 µM
# [7] = target: T4, Tyrosyl-tRNA synthetase, putative (Trypanosoma cruzi (strain CL Brener)) (UniProt Q4DSP6); assay: Trypanosoma cruzi tyrosyl tRNA synthetase (TcYRS) _High Tyrosine SOP; assay type: functional; settings: 30 µM; also: in the data most compounds retested in dose-response had high values
# T4 sequence (whole entry): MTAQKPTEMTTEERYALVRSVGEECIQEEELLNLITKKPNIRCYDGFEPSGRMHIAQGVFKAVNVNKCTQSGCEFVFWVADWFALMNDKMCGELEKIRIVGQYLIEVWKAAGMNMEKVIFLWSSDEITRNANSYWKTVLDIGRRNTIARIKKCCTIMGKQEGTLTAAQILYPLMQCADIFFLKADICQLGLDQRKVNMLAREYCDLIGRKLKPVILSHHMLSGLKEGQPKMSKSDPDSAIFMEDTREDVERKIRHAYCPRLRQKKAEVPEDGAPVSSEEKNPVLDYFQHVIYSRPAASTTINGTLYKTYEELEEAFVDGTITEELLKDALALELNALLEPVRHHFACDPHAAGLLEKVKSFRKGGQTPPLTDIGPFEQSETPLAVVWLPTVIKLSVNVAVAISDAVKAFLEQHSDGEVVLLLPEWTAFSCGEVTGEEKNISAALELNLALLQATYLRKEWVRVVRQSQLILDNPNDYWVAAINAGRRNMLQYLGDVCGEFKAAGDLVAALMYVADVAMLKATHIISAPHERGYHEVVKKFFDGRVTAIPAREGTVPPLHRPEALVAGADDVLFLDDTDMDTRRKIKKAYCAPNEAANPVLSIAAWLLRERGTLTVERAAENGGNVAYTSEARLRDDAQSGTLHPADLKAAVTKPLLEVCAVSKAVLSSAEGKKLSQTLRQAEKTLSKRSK
# [8] = target: T4, Tyrosyl-tRNA synthetase, putative (Trypanosoma cruzi (strain CL Brener)); assay: Trypanosoma cruzi tyrosyl tRNA synthetase (TcYRS) SOP; assay type: functional; settings: 30 µM
# [9] = target: Chromo domain-containing protein 1 (Saccharomyces cerevisiae (strain ATCC 204508 / S288c) (Baker's yeast)) (UniProt P32657); assay: ScCHD-1 Enzyme Inhibition Assay; assay type: functional; settings: 30 µM; also: in the data most compounds retested in dose-response had high values
# Sequence of Chromo domain-containing protein 1 (Saccharomyces cerevisiae (strain ATCC 204508 / S288c) (Baker's yeast)) (P32657 whole entry, the tested form may be a part): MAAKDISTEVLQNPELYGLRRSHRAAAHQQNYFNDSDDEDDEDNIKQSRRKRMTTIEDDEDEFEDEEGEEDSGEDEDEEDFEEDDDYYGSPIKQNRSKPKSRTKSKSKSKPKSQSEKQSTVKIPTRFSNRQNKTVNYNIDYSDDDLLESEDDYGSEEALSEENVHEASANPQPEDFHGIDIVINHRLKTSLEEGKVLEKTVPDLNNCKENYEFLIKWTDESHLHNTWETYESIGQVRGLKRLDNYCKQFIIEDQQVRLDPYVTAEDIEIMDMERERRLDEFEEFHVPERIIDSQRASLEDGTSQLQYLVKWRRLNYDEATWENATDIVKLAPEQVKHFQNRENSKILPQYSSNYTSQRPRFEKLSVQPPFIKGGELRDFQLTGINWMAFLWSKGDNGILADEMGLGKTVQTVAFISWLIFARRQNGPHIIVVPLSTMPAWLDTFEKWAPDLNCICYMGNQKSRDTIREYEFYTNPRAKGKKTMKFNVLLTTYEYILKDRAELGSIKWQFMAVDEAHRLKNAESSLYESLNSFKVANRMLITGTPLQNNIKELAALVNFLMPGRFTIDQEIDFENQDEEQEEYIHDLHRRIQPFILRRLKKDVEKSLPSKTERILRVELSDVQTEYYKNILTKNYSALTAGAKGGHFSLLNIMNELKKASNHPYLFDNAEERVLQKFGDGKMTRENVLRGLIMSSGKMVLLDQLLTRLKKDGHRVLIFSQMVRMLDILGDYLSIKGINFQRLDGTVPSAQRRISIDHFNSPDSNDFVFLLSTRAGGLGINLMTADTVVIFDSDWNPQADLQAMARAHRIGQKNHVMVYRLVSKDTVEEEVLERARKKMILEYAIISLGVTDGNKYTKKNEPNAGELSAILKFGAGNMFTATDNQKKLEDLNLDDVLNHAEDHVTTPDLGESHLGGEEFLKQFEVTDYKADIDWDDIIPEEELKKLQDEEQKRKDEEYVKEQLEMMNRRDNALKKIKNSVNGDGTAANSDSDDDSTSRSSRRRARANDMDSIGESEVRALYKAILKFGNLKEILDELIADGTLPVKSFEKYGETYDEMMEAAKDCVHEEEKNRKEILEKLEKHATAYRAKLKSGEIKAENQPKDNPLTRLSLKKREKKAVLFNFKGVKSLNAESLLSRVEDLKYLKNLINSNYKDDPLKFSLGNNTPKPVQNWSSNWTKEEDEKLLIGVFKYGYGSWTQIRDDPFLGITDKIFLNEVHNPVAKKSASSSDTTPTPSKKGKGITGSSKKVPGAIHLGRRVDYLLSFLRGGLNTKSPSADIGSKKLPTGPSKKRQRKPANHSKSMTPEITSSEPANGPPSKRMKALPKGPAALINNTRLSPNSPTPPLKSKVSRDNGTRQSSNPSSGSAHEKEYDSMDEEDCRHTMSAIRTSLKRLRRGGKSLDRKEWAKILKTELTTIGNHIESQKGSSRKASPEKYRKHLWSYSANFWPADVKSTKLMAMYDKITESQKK
# Sequence of Protein translocase subunit SecA (Escherichia coli (strain K12)) (P10408 whole entry): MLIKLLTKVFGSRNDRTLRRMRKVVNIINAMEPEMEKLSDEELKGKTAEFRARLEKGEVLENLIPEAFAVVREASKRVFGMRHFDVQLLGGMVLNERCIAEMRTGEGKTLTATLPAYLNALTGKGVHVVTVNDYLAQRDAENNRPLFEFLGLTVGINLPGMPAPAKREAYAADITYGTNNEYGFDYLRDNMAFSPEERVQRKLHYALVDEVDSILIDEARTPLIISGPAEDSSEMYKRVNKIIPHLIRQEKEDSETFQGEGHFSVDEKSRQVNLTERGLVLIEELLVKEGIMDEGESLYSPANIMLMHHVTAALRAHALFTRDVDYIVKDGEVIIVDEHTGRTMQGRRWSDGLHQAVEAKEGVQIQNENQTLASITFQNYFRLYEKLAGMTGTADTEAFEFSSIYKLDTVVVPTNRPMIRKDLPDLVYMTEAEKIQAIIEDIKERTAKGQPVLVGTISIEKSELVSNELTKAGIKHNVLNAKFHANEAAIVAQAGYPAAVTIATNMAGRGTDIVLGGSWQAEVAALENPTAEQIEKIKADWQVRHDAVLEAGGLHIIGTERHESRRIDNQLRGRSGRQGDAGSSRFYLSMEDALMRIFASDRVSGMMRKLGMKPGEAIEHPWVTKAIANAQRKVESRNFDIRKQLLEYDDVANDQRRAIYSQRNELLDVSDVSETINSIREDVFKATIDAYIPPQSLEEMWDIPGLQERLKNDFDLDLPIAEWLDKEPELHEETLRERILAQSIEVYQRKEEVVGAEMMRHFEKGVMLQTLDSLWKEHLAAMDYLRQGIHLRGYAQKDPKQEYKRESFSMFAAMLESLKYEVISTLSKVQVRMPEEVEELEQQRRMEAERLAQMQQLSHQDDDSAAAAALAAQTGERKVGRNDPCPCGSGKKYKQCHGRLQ
# Sequence of Sialic acid-binding Ig-like lectin 9 (Homo sapiens) (Q9Y336 whole entry): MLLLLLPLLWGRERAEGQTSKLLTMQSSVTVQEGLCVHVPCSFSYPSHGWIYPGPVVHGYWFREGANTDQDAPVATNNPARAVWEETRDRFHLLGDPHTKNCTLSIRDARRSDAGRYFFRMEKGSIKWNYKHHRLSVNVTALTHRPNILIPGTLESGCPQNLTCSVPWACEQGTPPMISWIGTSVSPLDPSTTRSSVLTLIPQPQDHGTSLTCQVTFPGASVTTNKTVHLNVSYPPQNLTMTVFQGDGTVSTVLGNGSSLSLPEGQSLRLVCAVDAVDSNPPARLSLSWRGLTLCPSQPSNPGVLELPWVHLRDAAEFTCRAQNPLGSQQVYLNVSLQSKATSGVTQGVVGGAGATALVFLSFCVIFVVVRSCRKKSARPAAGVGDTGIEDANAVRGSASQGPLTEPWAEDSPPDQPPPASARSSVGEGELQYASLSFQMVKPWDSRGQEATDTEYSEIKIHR
SMILES,Percent Effect [1] [%],Percent Effect [2] [%],Percent Effect [3] [%],Percent Effect [4] [%],Percent Effect (Trypanosoma cruzi) [%],Percent Effect [5] [%],Percent Effect [6] [%],Percent Effect (Homo sapiens) [%],Percent Effect [7] [%],Percent Effect [8] [%],Percent Effect [9] [%]
CC(C)N1CCC(Cc2cncc(-c3ccccc3C(=O)O)n2)CC1,-3.85,8,9.75,5.58,-4.13,0.699,4.32,13.7,5.32,8.97,-3.75
CC(=O)N1CC[C@H]2OCC[C@@H](C(=O)N3CCCCO3)[C@@H]2C1,-2.31,12,-3.03,10.7,-1.97,-8.63,15,-4.45,4.23,12.8,-7.82
CCS(=O)(=O)CCN1CCCC1c1noc(C2CC2)n1 (stereo unspecified),-0.786,20.2,-7.83,-3.74,-4.44,0,6.63,38.5,-0.493,-34.2,-7.2
CC1CCN(C(CNC(=O)CCn2cccn2)c2cccs2)CC1 (stereo unspecified),-0.447,13.3,-0.997,10.3,2.82,8.85,26.5,4.2,6.01,21,-5.13
CN(Cc1ccc2c(c1)OCCO2)C(=O)NCCc1cnn(C)c1,-2.93,18.9,-2.51,14.3,-10.3,0.554,14.5,18,2.97,-1.22,-6.78
CN(C)C(=O)CNC(=O)c1ccc(Cl)cc1F,-6.12,21.1,-0.479,-6.12,3.99,-65.1,13.7,15.7,6.38,-28.6,-15.3
CC(C)n1ccnc1C1CCN(Cc2ccc(Cl)s2)CC1,-4.43,7.79,1.43,13.8,7.96,6.9,6.99,9.49,8.6,16.1,-1.15
CC(=O)N1CCN(Cn2nc(-c3ccc(F)cc3)oc2=O)CC1,-3.09,23.4,-4.67,-7.73,-2.25,0.712,8.11,15,9.71,21.9,-10.3
CN1CCCC(c2cccc(Cc3ccccc3Cl)n2)C1 (stereo unspecified),-3.49,-4.05,7.5,3.2,1.38,-3.48,1.72,5.26,2.15,1.3,-7.93
Cc1nc(C)n(CC2CCCCN2CCCS(=O)(=O)N(C)C)n1 (stereo unspecified),4.38,16.2,-12.4,5.89,2.7,3.33,11.9,4.05,4.76,7.32,-0.511
CN(C(=O)c1ccccc1Cl)C1CCN(c2ccccn2)CC1,-6.46,23.4,-2.17,-1.36,6.95,-2.32,12.7,9.9,7.62,23.5,-2.92
